# Measured values from the supplement of paper PMC8728848.
# About 410 targets per protein were measured; listed, in parts, are those with the strongest signals and a random draw of the rest.
# Tests used:
# Assay in all cases: glycan array binding signal (z-score within array); higher = stronger binding
# Details in all cases: glycan notation: IUPAC condensed, linker removed
# Gal6S(b1-4)GlcNAc6S = target: Gal6S(b1-4)GlcNAc6S
# Outline: (§1)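 Glycan array data were curated from 3228 arrays in the Consortium for Functional Glycomics database and kept only where the protein sequence was available. Glycan names were converted to IUPAC-condensed notation, and columns mapping to the same glycan were averaged. The binding signal is a within-array Z-score, averaged across arrays of the same protein sequence at different concentrations or buffers and across linkers. Negative Z-scores can be read as non-binding.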
# [1] = target: GalNAc(a1-3)GalNAc(b1-3)Gal(a1-4)Gal(b1-4)Glc
# Outline: as §1
# GalNAc(b1-4)GlcNAc = target: GalNAc(b1-4)GlcNAc
# Outline: as §1
# [2] = target: Glc(a1-6)Glc(a1-6)Glc(a1-6)Glc
# Outline: as §1
# [3] = target: GlcNAc(b1-2)[GlcNAc(b1-4)]Man(a1-3)[GlcNAc(b1-2)Man(a1-6)]Man(b1-4)GlcNAc(b1-4)GlcNAc
# Outline: as §1
# [4] = target: GlcNAc(b1-3)Gal(b1-4)GlcNAc(b1-2)Man(a1-3)[GlcNAc(b1-3)Gal(b1-4)GlcNAc(b1-2)Man(a1-6)]Man(b1-4)GlcNAc(b1-4)[Fuc(a1-6)]GlcNAc
# Outline: as §1
# [5] = target: GlcNAc(b1-3)Gal(b1-4)GlcNAc(b1-3)Gal(b1-4)GlcNAc(b1-2)Man(a1-3)[GlcNAc(b1-3)Gal(b1-4)GlcNAc(b1-3)Gal(b1-4)GlcNAc(b1-2)Man(a1-6)]Man(b1-4)GlcNAc(b1-4)[Fuc(a1-6)]GlcNAc
# Outline: as §1
# [6] = target: GlcNAc(b1-3)Gal(b1-4)GlcNAc(b1-3)Gal(b1-4)GlcNAc(b1-2)[GlcNAc(b1-3)Gal(b1-4)GlcNAc(b1-3)Gal(b1-4)GlcNAc(b1-6)]Man(a1-6)[GlcNAc(b1-3)Gal(b1-4)GlcNAc(b1-3)Gal(b1-4)GlcNAc(b1-2)Man(a1-3)]Man(b1-4)GlcNAc(b1-4)[Fuc(a1-6)]GlcNAc
# Outline: as §1
# GlcNAc(b1-3)GalNAc = target: GlcNAc(b1-3)GalNAc
# Outline: as §1
# Kdn(a2-3)Gal(b1-4)Glc = target: Kdn(a2-3)Gal(b1-4)Glc
# Outline: as §1
# [7] = target: Man(a1-2)Man(a1-3)[Man(a1-2)Man(a1-6)]Man(a1-6)[Man(a1-2)Man(a1-2)Man(a1-3)]Man
# Outline: as §1
# [8] = target: Man(a1-3)[Man(a1-6)]Man(a1-6)[Man(a1-2)Man(a1-3)]Man(b1-4)GlcNAc(b1-4)GlcNAc
# Outline: as §1
# [9] = target: Man(a1-3)[Man(a1-6)]Man(a1-6)[Man(a1-3)]Man
# Outline: as §1
# [10] = target: Neu5Ac(a2-3)Gal(b1-3)GalNAc(b1-4)[Neu5Ac(a2-3)]Gal(b1-4)Glc
# Outline: as §1
# [11] = target: Neu5Ac(a2-3)Gal(b1-3)GalNAc6S
# Outline: as §1
# [12] = target: Neu5Ac(a2-3)Gal(b1-3)[Fuc(a1-4)]GlcNAc
# Outline: as §1
# [13] = target: Neu5Ac(a2-3)Gal(b1-4)GlcNAc(b1-2)Man(a1-3)[Neu5Ac(a2-3)Gal(b1-4)GlcNAc(b1-2)Man(a1-6)]Man(b1-4)GlcNAc(b1-4)GlcNAc
# Outline: as §1
# [14] = target: Neu5Ac(a2-3)Gal(b1-4)GlcNAc(b1-2)[Neu5Ac(a2-3)Gal(b1-4)GlcNAc(b1-4)]Man(a1-3)[GlcNAc(b1-4)][Neu5Ac(a2-3)Gal(b1-4)GlcNAc(b1-4)Man(a1-6)]Man(b1-4)GlcNAc(b1-4)GlcNAc
# Outline: as §1
# [15] = target: Neu5Ac(a2-3)Gal(b1-4)[Fuc(a1-3)]GlcNAc(b1-3)Gal(b1-4)GlcNAc
# Outline: as §1
# [16] = target: Neu5Ac(a2-3)[GalNAc(b1-4)]Gal(b1-4)GlcNAc
# Outline: as §1
# [17] = target: Neu5Ac(a2-6)Gal(b1-4)GlcNAc(b1-6)[Gal(b1-3)GlcNAc(b1-3)]Gal(b1-4)Glc
# Outline: as §1
# [18] = target: Neu5Ac(a2-8)Neu5Ac(a2-3)[GalNAc(b1-4)]Gal(b1-4)Glc
# Outline: as §1
# [19] = target: Neu5Ac9Ac(a2-3)Gal(b1-4)GlcNAc
# Outline: as §1
# [20] = target: Neu5Ac9Ac(a2-6)Gal(b1-4)GlcNAc
# Outline: as §1
# [21] = target: Neu5Gc(a2-3)Gal(b1-4)GlcNAc
# Outline: as §1
# [22] = target: Neu5Gc(a2-8)Neu5Gc(a2-3)Gal(b1-4)GlcNAc
# Outline: as §1
# [23] = target: Neu5Gc(b2-6)Gal(b1-4)GlcNAc
# Outline: as §1
binder,measurement,setting,value
Epa23 (Candida glabrata) (protein) MGSSHHHHHHSSGLVPRGSHMIPNPFEGTINNFPSGCSPNHGLYNRGLTMELYNYSYIHPQSIQSYFNTSTLKKMEKGQCWDPSYLDVNYPRTGYKTHNRFAKVNGIDGILDFEFNPTRSCVPSKGQLPQNYNYPLQFTLSNFTMLLYGYFKPKVTAKHTFTIFADDLLFLNFGAGNAFDCCQQQDTIDDFGNYQAYALWGSDTQQNTLTVNLDANIYYPIRMFYNNRDFKGALNMYFTTDESNTKINDFSGYLFNIPDSSEGCPAHISYETECGNVSG,glycan array binding signal (z-score),Gal6S(b1-4)GlcNAc6S,13.5
same,glycan array binding signal (z-score),[1],-0.137
same,glycan array binding signal (z-score),GalNAc(b1-4)GlcNAc,-0.168
same,glycan array binding signal (z-score),[2],-0.278
same,glycan array binding signal (z-score),[3],-0.21
same,glycan array binding signal (z-score),[4],-0.199
same,glycan array binding signal (z-score),[5],-0.176
same,glycan array binding signal (z-score),[6],-0.093
same,glycan array binding signal (z-score),GlcNAc(b1-3)GalNAc,-0.243
same,glycan array binding signal (z-score),Kdn(a2-3)Gal(b1-4)Glc,-0.263
same,glycan array binding signal (z-score),[7],-0.233
same,glycan array binding signal (z-score),[8],-0.22
same,glycan array binding signal (z-score),[9],-0.232
same,glycan array binding signal (z-score),[10],-0.24
same,glycan array binding signal (z-score),[11],-0.246
same,glycan array binding signal (z-score),[12],-0.296
same,glycan array binding signal (z-score),[13],-0.249
same,glycan array binding signal (z-score),[14],-0.243
same,glycan array binding signal (z-score),[15],-0.288
same,glycan array binding signal (z-score),[16],-0.198
same,glycan array binding signal (z-score),[17],-0.13
same,glycan array binding signal (z-score),[18],-0.297
same,glycan array binding signal (z-score),[19],-0.225
same,glycan array binding signal (z-score),[20],-0.239
same,glycan array binding signal (z-score),[21],-0.274
same,glycan array binding signal (z-score),[22],-0.215
same,glycan array binding signal (z-score),[23],-0.194
